Here are results for 58 compounds from PubChem BioAssay AID602250 (The Scripps Research Institute Molecular Screening Center, 2012).

Out of some 360,000 compounds screened, about 2,200 (0.61%) were called active.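 How the source made its calls: active means inhibition above a per-plate cutoff, the plate's mean sample inhibition plus 3 SD (cut at about 24% in these data); inactive means the rest.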 The sample as a whole holds a higher share of actives than the screen did.

A short description of the test: nonselective inhibitors of ATP calcium response in CHO-K1, primary screen, counter-screen for M1 antagonist project, cell-based, Fluo-8 calcium fluorescence, full deck, 1536-well (AID 602250).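 Further: 0% = DMSO plus EC80 ATP and 100% = DMSO alone without ATP.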 The settings on record: CHO-K1 parental, ATP-induced calcium, Fluo-8 fluorescence; at 3 µM; active compounds read high. In general terms: The purpose of a counterscreen is to sort out artefacts and off-target activity.
With `CCOC(=O)c1cc2occc2n1CC(=O)NC1CCC(C)CC1` (stereo not drawn), the inhibition (in general, the drop in the measured response relative to a control, in per cent) is -7.77% (inactive). As for `CC(=O)N1CCc2c(sc(NC(=O)CCS(=O)(=O)c3ccccc3)c2C#N)C1`, the inhibition was 0.29% (inactive). In the case of `S=C(NCC1COc2ccccc2O1)Nc1ccc(Br)cc1` (stereo not drawn), the inhibition is 32.9% (active). As for `CCOC(=O)C1(CCOC)CCN(Cc2cc3ccccc3s2)CC1`, the inhibition was -9.7% (inactive). As to `CCCCOc1ccc(N(CC(=O)NC(C)C)C(=O)CCC(=O)Nc2ccccn2)cc1`, the inhibition is 23.1% (inactive). As for `O=C(Cc1cccs1)Nc1ccc([N+](=O)[O-])cc1`, the figure is 23.9% (active). As for `CCOc1ccccc1N1C(=O)CC(Sc2nccc(C)n2)C1=O` (stereo not drawn), the figure is -15.2% (inactive); as for `COc1cc(-c2nnc(Cn3cc(C(F)(F)F)ccc3=O)o2)cc(OC)c1OC`, 27.6% (active); as for `CSc1ccccc1NC(=O)c1ccc2c(c1)CCN2S(C)(=O)=O`, -14.8% (inactive). As to `N#Cc1c(N)sc2c1CCN(C(=O)OCc1ccccc1)C2`, the inhibition was -19.6% (inactive). As for `CCN1/C(=C\c2ccc3ccccc3[n+]2CC)Sc2cc(C)ccc21`, the figure is 47.2% (active); as for `CCc1c(SCCC(=O)O)nc2ccccc2c1C`, -13.8% (inactive); as for `CN(CCO)Cc1csc2ccc(Br)cc12`, -7.65% (inactive).

`Cc1ccc(S(=O)(=O)c2ccc(Cl)cc2)cc1S(=O)(=O)NC(C(=O)O)C(C)C` (stereo not drawn): the inhibition was -0.98% (inactive).

Take `CCCCC(=O)N1CC2(C)CN(C(=O)CCCC)CC(C)(C1)C2=O`: the inhibition was -5.12% (inactive). Regarding `O=C(COC(=O)C1(c2ccc(F)cc2)CCCC1)N1CCNC1=O`, the inhibition is -20.1% (inactive).

Regarding `COc1ccc(C)c(Cn2c(-c3nonc3N)nc3ccccc32)c1`, the inhibition was -35.1% (inactive). On to `CCOC(=O)c1c(NC(=O)C2CC=CCC2C(=O)O)sc(C)c1CC` (stereo not drawn), for which the inhibition was -0.11% (inactive). With `O=C(CNS(=O)(=O)c1ccccc1)NCC(=O)OCc1ccccc1F`, the inhibition was -0.17% (inactive).

Regarding `CC1(C)CC(=O)C2=C(C1)N=C1SCCC(=O)N1C2c1ccc(C(F)(F)F)cc1` (stereo not drawn), the inhibition is -16.7% (inactive). For `COc1ccc(OC)c(C2C3=C(N=c4s/c(=C\c5cccc(O)c5)c(=O)n42)c2ccccc2CC3)c1` (stereo not drawn), the inhibition is -5.43% (inactive). On to `CCc1ccc(/C=N/NC(=O)c2ccc(OC3CCCC3)cc2)s1`, for which the inhibition is 3.77% (inactive). Turning to `CC(NC(=O)CNC(=O)Cc1cccc2ccccc12)c1ccc(S(N)(=O)=O)cc1` (stereo not drawn), the inhibition is 4.92% (inactive). Consider `COc1cc(CNc2ncn[nH]2)ccc1OCc1ccccc1C`, for which the inhibition is -1.69% (inactive). For `O=C(C1CCCO1)N1CCN(S(=O)(=O)c2ccc(Br)cc2)CC1` (stereo not drawn), the inhibition is 5.99% (inactive). For `O=C1CC(c2ccccc2)=NN1c1ccc([N+](=O)[O-])cc1`, the inhibition is 26.7% (active). Regarding `N#Cc1c(NCCO)ccc([N+](=O)[O-])c1NCCO`, the inhibition was -7.72% (inactive). Consider `CCOC(=O)C1CN(S(=O)(=O)c2ccc(F)cc2)C1`, for which the inhibition is 0.12% (inactive). As to `CC(=O)c1cccc(NC(=O)C2CCCN2S(=O)(=O)c2cccc3nsnc23)c1` (stereo not drawn), the inhibition was 5.27% (inactive). As for `COc1cc(S(=O)(=O)N2CCOCC2)ccc1NC(=O)COc1ccc(N(C)S(=O)(=O)c2ccc(C)cc2)cc1`, the inhibition is -12% (inactive).

Turning to `CC(=O)N1CCCc2cc(S(=O)(=O)N3CCCC(C(=O)N4CCN(c5cccc(Cl)c5)CC4)C3)ccc21` (stereo not drawn), the inhibition is 30.4% (active).

For the compound `CCc1cc(C(c2ccccc2OC)N2CCOCC2)c(NC(=O)c2ccccc2)s1` (stereo not drawn), the inhibition was 24.8% (active). Take `Nc1c(N(Cc2ccco2)C(=O)c2cccc(F)c2)c(=O)[nH]c(=O)n1Cc1ccccc1`: the inhibition is 0.73% (inactive). As for `COc1ccc(NC(=O)C(NC(C)=O)C(=O)NCc2ccccc2Cl)cc1` (stereo not drawn), the figure is 1.86% (inactive); as for `Cc1cc(OC(C)C(=O)Nc2ccc(S(=O)(=O)Nc3onc(C)c3C)cc2)cc(C)c1Cl` (stereo not drawn), 8.91% (inactive); as for `Cn1c(SCC(=O)N2CCCCC2)nc2c(c1=O)SCC2`, 8.86% (inactive).

With `CCC1(C(=O)c2ccccc2)C(c2cccc([N+](=O)[O-])c2)C1(C(=O)OC)C(=O)OC` (stereo not drawn), the inhibition was -5.15% (inactive). In the case of `COc1ccc(C(=O)NC2CC(C)(C)Cc3c2cnn3-c2ccccc2C)o1` (stereo not drawn), the inhibition is -6.41% (inactive).

With `Cc1ccccc1Cn1nc(C)c(NC(=O)C(F)(F)F)c1C`, the inhibition was -5.32% (inactive). Consider `O=C1NC(Cc2ccccc2)c2nc3ccc(Br)cc3c(=O)n2-c2cc3ccccc3cc21` (stereo not drawn), for which the inhibition was 12.3% (inactive). Consider `Cc1ccc([C@H]2N[C@]3(CCCN(CC4CCCCC4)C3=O)[C@H]3C(=O)N(Cc4ccccc4)C(=O)[C@@H]23)cc1`, for which the inhibition is -0.53% (inactive).

With `Cc1ccc(OCc2cc(C(=O)N(C)CCn3ccnc3C)no2)cc1C`, the inhibition is -1.34% (inactive).

For `c1ccc(C(=NNc2nc3ccccc3s2)c2ccccn2)cc1`, the inhibition was 35.5% (active).

With `CC(=O)Nc1cccc(/C(C)=N/NC(=O)c2c(-c3ccccc3Cl)noc2C)c1`, the inhibition was 10.5% (inactive).

With `NS(=O)(=O)c1ccc(NC(=O)COC(=O)c2c3c(nc4ccccc24)/C(=C\c2ccc4c(c2)OCO4)CCC3)cc1`, the inhibition is 26.9% (active). As for `Cc1ccc(S(=O)(=O)N2CCN(C(=O)c3cccs3)CC2)cc1`, the figure is -9.88% (inactive); as for `O=C(Nc1ccc([N+](=O)[O-])cc1)OCCc1ccccn1`, -2.63% (inactive). Regarding `O=C(c1ccc(S(=O)(=O)NCc2ccco2)cc1)N1CCN(c2ccccc2)CC1`, the inhibition is -11.5% (inactive).

`Nc1cccc(S(=O)(=O)Nc2ccc(SC(F)F)cc2)c1`: the inhibition is 12.1% (inactive). As for `Cc1ccc(NC(=O)CN(C)CC(=O)Nc2cccc(F)c2)cc1[N+](=O)[O-]`, the figure is 26.1% (active); as for `CC(=O)Nc1ccc(S(=O)(=O)N2CCN(C(=O)c3ccccc3F)CC2)cc1`, 0.99% (inactive); as for `C#CCNC(=O)C[C@@H]1C[C@@]2(C(=O)OCC)CCCC=C2N(Cc2ccco2)C1=O`, -0.85% (inactive).

Take `Cc1n[nH]c(=O)c2c(NC(=O)CSc3cc(Cl)ccc3Cl)oc(C)c12`: the inhibition is -14.8% (inactive). Consider `CCOC(=O)N/N=C1\CC(C)S(=O)(=O)c2ccc(Cl)cc21` (stereo not drawn), for which the inhibition is -8.64% (inactive). Take `Cn1nccc1C(=O)NC1CCCc2c1cnn2-c1ccc(F)cc1F` (stereo not drawn): the inhibition was 28.7% (active). `Cc1ccnc(SC2CC(=O)N(c3ccccc3)C2=O)n1` (stereo not drawn): the inhibition is 16.3% (inactive). As for `Cc1c(C)n(Cc2ccc(Cl)cc2)c2ccc(C(=O)NCCCN3CCOCC3)cc12`, the figure is 31.3% (active); as for `Cc1ccccc1N1CCN(C2CCCN(C(=O)c3cn4c(C)cccc4n3)C2)CC1` (stereo not drawn), -0.61% (inactive).
